KB-3-1 tox: qHTS assay for MDR1-selective chemotherapeutics: Primary screen using the parental adenocarcinoma cell KB-3-1 | Potency, µM (highest dose often 46.1 µM), hits mostly cytotoxic | KB-3-1 viability, CellTiter-Glo ATP luminescence, 72 h | 400,000 tested, 1.4% active | AID 1347075, 2019; note: % is set by controls: 0 for no effect and ±100 for the full control effect; nearly all actives have a fitted effect of over 60% in size
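Here the drug-naive KB-3-1 line serves as comparator for MDR sub-line selectivity; cells received compound titrations, 72 h at 37 °C, then CellTiter-Glo readout.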
ELG1 DNA repair: qHTS screen for small molecules that inhibit ELG1-dependent DNA repair in human embryonic kidney (HEK293T) cells expressing luciferase-tagged ELG1 | HEK293T ELG1-luciferase reporter, luminescence, 16 h; DNA damage induced by 5-fluorouridine | Potency, µM (titrated, usually from 46.1 µM), for the others: at the top dose activity change, negative = inhibition, actives largely listed as inhibitors | 330,000 tested, 2.3% active; note: % is set by controls: 0 for no effect and ±100 for the full control effect; nearly all actives have a fitted effect of over 55% in size
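HEK293T cells expressing luciferase-tagged ELG1 (2,000/well) received 5-Fluorouridine plus compound or DMSO for 16 hr at 37 °C. Luciferase was read by ONE-Glo luminescence after 30 min at room temperature.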
MCF10A rerep: A quantitative high throughput screen for small molecules that induce DNA re-replication in MCF 10a normal breast cells; MCF 10A DNA re-replication, Hoechst nuclear intensity, 48 h; Potency, µM (top dose mostly 46.1 µM), inactives show at the top dose activity, positive = re-replication, most hits filed as activators; 350,000 tested, 2.9% active; note: % of control where 0% means no effect; nearly all actives have a fitted effect of over 50% in size
KB-V1 cytotox: qHTS assay for MDR1-selective chemotherapeutics: Primary screen using the drug-selected MDR subline cells KB-V1; 400,000 tested, 3.4% active; KB-V1 MDR cells viability, CellTiter-Glo, 72 h; Potency, µM (titrated, usually from 46.1 µM), hits mostly cytotoxic; note: % is set by controls: 0 for no effect and ±100 for the full control effect; nearly all actives have a fitted effect of over 60% in size
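Drug-selected KB-V1 cells, grown in DMEM lacking phenol red with 10% FBS, receive compound titrations; after three days at 37 degrees C, surviving cell ATP is quantified by CellTiter-Glo luminescence and responses normalized and curve-fitted.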
SW480 rerep: A quantitative high throughput screen for small molecules that induce DNA re-replication in SW480 colon adenocarcinoma cells; SW480 DNA re-replication, Hoechst DNA content imaging, 48 h; Potency, µM (titrated, usually from 46.1 µM), inactives show at the highest dose re-replication activation, usual class: activators; 340,000 tested, 1.8% active; AID 624297, 2012; note: % of control where 0% means no effect; nearly all actives have a fitted effect of over 55% in size
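250 cells/well; 23 nL cpd via pin tool; 48 hr, 37 C, 5% CO2; Hoechst 40 min; imager read of total nuclear intensity, ex 405/em 500-530 nm.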
* marks the source's active call; other numbers are inactive results; i = inactive; u = inconclusive; x = no result given. Sampled rows, rich in hits. Any-hit rate of the full collection: about 8.1%. Calls come from the whole dose curve; as a rule, active = well fitted curve in the direction sought with a large enough effect; inconclusive = small, poorly fitted or top-dose-only effect, or another doubt; inactive = no such curve, though single readings can be large; an effect the other way counts as inactive or inconclusive. Potency is the fitted concentration of half-maximal effect.

SMILES	KB-3-1 tox	ELG1 DNA repair	MCF10A rerep	KB-V1 cytotox	SW480 rerep
C[n+]1c2n(c3ccccc31)N=C(c1ccc(-c3ccccc3)cc1)CS2	i	u	33%	i	1%
CCN(CC(=O)Nc1sc2c(c1C#N)CCCC2)Cc1nc2ccccc2c(=O)[nH]1	i	15µM*	3%	u	-1%
COc1cc(Cl)c(NS(=O)(=O)c2ccc(-c3ccc(=O)[nH]n3)o2)c(OC)c1	i	28%	-3%	u	3%
CCCCN1C(=O)C(O)(CC(=O)c2ccccn2)c2ccccc21 (stereo unspecified)	i	0%	16%	u	u
Cc1csc(NC(=O)c2cc(-c3ccco3)nc3ccccc23)n1	i	21µM*	26%	i	-4%
Clc1nc(-c2ccccn2)nc2scc(-c3ccccc3)c12	u	u	u	12µM*	u
Cc1ccc2c(c1)NC(=O)CC(c1ccccc1)=N2	i	u	-2%	i	1%
COc1ccccc1OC(C)C(=O)N1CCN(CCc2ccccn2)CC1 (stereo unspecified)	i	x	x	i	x
CCOc1ccccc1-c1cc(C(=O)N/N=C/c2ccc(O)c(OC)c2)c2ccccc2n1	u	-10%	u	i	u
O=C(NNc1nc(-c2ccc(Cl)cc2)cs1)c1ccco1	u	u	u	21µM*	u
Cc1ccc(NC(=O)C2CC(=O)Nc3nc4ccccc4n32)c(C)c1 (stereo unspecified)	i	6%	-19%	i	18µM*
Cc1cccc(C(=O)Nc2cc(Cl)ccc2-n2cncn2)c1[N+](=O)[O-]	i	17%	0%	i	-222%
COc1ccc(CCNC(=O)c2[nH]c(C)c(C(C)=O)c2C)cc1OC	i	-1%	0%	i	-9%
OC(COc1ccccc1)CN1CCCCC1 (stereo unspecified)	i	x	-10%	u	0%
Cc1ccc(Oc2coc3cc(OC(=O)c4cccs4)ccc3c2=O)cc1	i	u	5%	i	-4%
CC(=O)c1ccc(N2CCN(C(=O)Nc3ccc(Cl)cc3)CC2)cc1	i	16µM*	13%	u	-4%
Nc1c(C(=O)Nc2ccccc2Br)sc2nc(-c3cccs3)ccc12	i	x	x	i	x
c1ccc2c(c1)oc1c(NCCN3CCOCC3)ncnc12	i	15%	-11%	23µM*	1%
CCN(CC)C(=O)c1nc[nH]c1C(=O)N1CCN(C(=O)OC(C)(C)C)CC1	i	13%	-1%	i	1%
CCOC(=O)c1nnc(-c2ccccc2)nc1Sc1c(Cl)cccc1Cl	i	3%	15µM*	i	u
CCOC(=O)COc1cc(N2C(=O)CSCC2=O)c(Cl)cc1Cl	i	-1%	-7%	i	-1%
CC1CCCN(c2ccc3nncn3n2)C1 (stereo unspecified)	i	2%	-10%	i	-7%
CC(C)(C)OC(=O)N1CCC(c2nnc(SCc3ccccc3F)o2)CC1	i	x	x	u	x
O=C(Nc1ccc(-c2cn3ccsc3n2)cc1)c1ccc(F)c(S(=O)(=O)N2CCOCC2)c1	u	16µM*	27%	u	3%
COc1ccc(/C=N/Nc2nc(-c3ccc(C)cc3)c(NC(C)=O)s2)cc1OC	i	u	5%	i	-14%
SMILES	KB-3-1 tox	ELG1 DNA repair	MCF10A rerep	KB-V1 cytotox	SW480 rerep
Cc1ccc(S(=O)(=O)N2CCN(S(=O)(=O)N3CCCCC3)CC2)cc1C	i	14%	-31%	i	-5%
NNc1nc(Nc2ccccc2)nc(Nc2ccccc2)n1	i	16µM*	u	i	u
Cc1ccccc1CNc1ccc(C(CC(N)=O)NC(=O)c2ccc(Br)cc2)cc1[N+](=O)[O-] (stereo unspecified)	i	-24%	10µM*	i	u
Cc1ccnc(NC(=O)c2ccccc2[N+](=O)[O-])c1	i	u	9%	u	-1%
COc1ccccc1C(=O)Nc1ccc2c(c1)CN(C(=O)CSC)CC2	26µM*	-2%	12µM*	i	u
CN(C)CCN=Cc1c(O)n(-c2ccc(S(=O)(=O)N3CCOCC3)cc2)c(=O)c2ccccc12	i	11%	-28%	i	18µM*
O=C(CN1/C(=C(/O)c2ccccc2)C(=O)c2ccccc2S1(=O)=O)c1ccccc1	u	-16%	6%	1.5µM*	-5%
Cc1ccccc1NC(=O)c1c(C)oc2ccc(O)c(CN3CCCC(C)C3)c12 (stereo unspecified)	i	x	x	u	x
CCCn1c(N)c(C(=O)COC(=O)c2c(C)noc2C)c(=O)n(C)c1=O	i	23µM*	4%	i	4%
CC1(C)Cc2c(C#N)c(N3CCN(C(=O)c4ccco4)CC3)nc(-c3ccco3)c2CS1	i	u	u	5.8µM*	u
COc1ccc(N=Nc2nc(-c3ccccc3)c(-c3ccccc3)[nH]2)cc1	u	u	-5%	u	-16%
CC(C)CN(C[C@@H](O)[C@H](Cc1ccccc1)NC(=O)O[C@H]1CCOC1)S(=O)(=O)c1ccc(N)cc1	x	x	-7%	x	7%
Cc1ccc(NC(=O)COc2ccccc2C(=O)NCCc2ccccc2)cc1	i	u	1%	u	u
COc1ccc(CCNC(=O)C2CCC(=O)N2Cc2ccccc2Cl)cc1OC (stereo unspecified)	i	-4%	-6%	i	17%
CCOc1ccc2[nH]c(C)cc(=O)c2c1	i	0%	-8%	u	-4%
O=C(CS(=O)c1ccc(C(F)(F)F)cc1[N+](=O)[O-])Oc1ccc(Cl)cc1 (stereo unspecified)	u	u	13µM*	i	u
Cc1cccc(OCC(=O)Nc2nccs2)c1C	i	u	1%	i	0%
COc1ccccc1N1C(C)=CC(=C(C#N)c2nc3ccccc3s2)C=C1C	u	u	u	i	18µM*
CC(C)(C)NCc1cc(Cl)ccc1OCc1ccccc1F	i	-9%	19%	i	-6%
O=C(Nc1ccc(Cl)cc1)NC1CCCCNC1=O (stereo unspecified)	i	u	1%	i	5%

Screens deposited in PubChem BioAssay by National Center for Advancing Translational Sciences (NCATS).
